# Laboratory results as given in paper PMC4336329 (PLoS ONE, 2015).
# About 14,000 (4.5%) of roughly 310,000 compounds showed an effect of 50% or more. Effects have a minus sign here. This is one part of a sample in which strong results are shown more often than they occur.
# Biological target: human ether-à-go-go-related gene (hERG) potassium channel (human, UniProt Q12809)
# Assay: primary screen, population patch clamp on CHO cells stably expressing hERG; higher = less effect of the substance
# 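Note: peak tail current of the secondary pulse compared with the same well before compound.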
# Chain of human ether-à-go-go-related gene (hERG) potassium channel (Q12809 whole entry, looked up): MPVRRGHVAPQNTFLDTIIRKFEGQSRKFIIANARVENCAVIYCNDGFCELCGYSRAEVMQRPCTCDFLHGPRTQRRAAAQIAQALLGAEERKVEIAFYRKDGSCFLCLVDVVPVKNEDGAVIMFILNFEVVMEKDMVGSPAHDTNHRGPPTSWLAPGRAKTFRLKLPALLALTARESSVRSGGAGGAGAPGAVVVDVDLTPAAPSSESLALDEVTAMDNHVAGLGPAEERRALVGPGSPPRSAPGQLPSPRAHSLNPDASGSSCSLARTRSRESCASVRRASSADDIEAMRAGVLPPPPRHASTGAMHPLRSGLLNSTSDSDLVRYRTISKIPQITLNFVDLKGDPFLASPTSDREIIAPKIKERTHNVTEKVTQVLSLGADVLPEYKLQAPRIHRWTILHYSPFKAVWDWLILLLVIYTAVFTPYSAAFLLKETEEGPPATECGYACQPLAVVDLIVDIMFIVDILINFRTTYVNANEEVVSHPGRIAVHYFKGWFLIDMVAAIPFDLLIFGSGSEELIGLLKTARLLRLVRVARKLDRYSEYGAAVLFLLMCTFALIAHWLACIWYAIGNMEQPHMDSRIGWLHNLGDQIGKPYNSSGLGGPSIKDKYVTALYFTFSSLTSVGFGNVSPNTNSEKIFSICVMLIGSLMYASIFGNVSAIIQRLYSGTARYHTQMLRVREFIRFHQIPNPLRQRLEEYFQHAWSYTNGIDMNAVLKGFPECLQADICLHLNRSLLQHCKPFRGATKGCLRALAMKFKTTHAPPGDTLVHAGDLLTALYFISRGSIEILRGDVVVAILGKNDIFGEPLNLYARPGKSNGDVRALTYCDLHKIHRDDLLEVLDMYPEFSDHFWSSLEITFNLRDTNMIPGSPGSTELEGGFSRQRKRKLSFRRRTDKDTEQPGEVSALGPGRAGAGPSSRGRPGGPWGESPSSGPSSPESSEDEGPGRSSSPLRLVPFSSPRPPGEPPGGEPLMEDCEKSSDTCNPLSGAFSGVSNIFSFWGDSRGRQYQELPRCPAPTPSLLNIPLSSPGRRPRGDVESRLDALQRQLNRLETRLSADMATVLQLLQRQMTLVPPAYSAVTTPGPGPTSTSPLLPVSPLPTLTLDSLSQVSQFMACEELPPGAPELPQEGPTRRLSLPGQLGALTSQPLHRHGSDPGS
row,Structure (SMILES),"hERG current change (%, negative = inhibition) at 10uM"
1,Cn1c(=O)c2c(ncn2CC(=O)OCc2ccccc2)n(C)c1=O,-6.21%
2,Cc1cccc(NC(=O)c2ccc(S(=O)(=O)N3CCOCC3)cc2)n1,19.5%
3,O=C(Nc1ccnn1C1CCN(Cc2cc(Cl)ccc2O)CC1)c1cccnc1,-9.31%
4,COc1cc(CNCc2ccccn2)ccc1OCc1ccccc1Cl.Cl,-58.3%
5,CN(CC(=O)Nc1ccc(Cl)cc1)CC(=O)Nc1cc(Cl)ccc1C#N,-38.4%
6,O=C(NC(=S)Nc1cccnc1Cl)c1ccc(Cl)cc1,15.5%
7,CCOC(=O)Cn1c(=O)n(Cc2ccco2)c(=O)c2ccc(C(=O)NCCc3ccccc3)cc21,-53.2%
8,Cc1cc(C)c(OCC(O)CN2CCN(C(=O)c3ccccc3)CC2)c(C)c1.O=C(O)C(=O)O (stereo not drawn),-46.4%
9,O=C(OCc1ccc([N+](=O)[O-])cc1)c1cc(S(=O)(=O)N2CCCCC2)ccc1N1CCOCC1,-75.9%
10,COc1ccccc1OCC(=O)N1CCC2(CC1)CC(=O)c1ccccc1O2,-40.2%
11,O=C(NCCCNC(=O)c1ccc(-c2cccc(Cl)c2)o1)c1cnccn1,-31.8%
12,O=C(Nc1cccc(Br)c1)c1ccc(CN2CCc3ccccc3C2)cc1,-1.55%
13,CCNC(=O)/C(C#N)=C/c1c(N2CCOCC2)nc2ccccn2c1=O,-4.68%
14,COc1ccc(OC)c2[nH]c(C(=O)N3CCC(C(=O)O)CC3)cc12,24.6%
15,CS(=O)(=O)c1ccccc1-c1nnc(NC(=O)COc2ccc(Cl)cc2)o1,-6.82%
16,CCn1c(N2CCN(S(=O)(=O)c3ccc(Cl)cc3)CC2)nc2ccccc21,-48.4%
17,N#C/C(=C\c1ccc(-c2ccc(C(=O)O)cc2)o1)C(=O)Nc1ccc(F)cc1,25.6%
18,CCOC(=O)C1CCN(c2nc3ccccc3nc2C(C#N)C(=O)OC(C)COC)CC1 (stereo not drawn),-13.9%
19,O=C(NCCn1cccn1)C1CCC(=O)N(CCc2ccc(Cl)cc2)C1 (stereo not drawn),5.51%
20,CC(C)CC(c1nnnn1CCc1ccccc1)N1CCN(C(=O)c2ccco2)CC1 (stereo not drawn),-46.6%
21,CC(=O)c1cccc(OCC(O)CN2CCN(C(=O)c3ccco3)CC2)c1 (stereo not drawn),-2.19%
22,Cc1ccn2cc(CCNS(=O)(=O)c3ccc([N+](=O)[O-])cc3)nc2c1,-69.7%

row,Structure (SMILES),"hERG current change (%, negative = inhibition) at 10uM"
1,O=C(CCl)Nc1cccc(Oc2ccccc2)c1,-22.4%
2,Cc1ccc(NC(=O)/C(=C/c2cccs2)NC(=O)c2ccco2)c(C)c1,-9.56%
3,O=C1COc2ccc3ccccc3c21,-4.35%
4,Cc1nc2ccc([N+](=O)[O-])cc2c(=O)n1Cc1cccc(Br)c1,-4.24%
5,O=C(N/N=C/c1ccc(O)cc1)c1csc2c1CCCC2,-19.7%
6,CCOc1ccc(C(=O)N2CCCCCC2)cc1,2.03%
7,Cn1nc(C(F)(F)F)c(-c2ccc(Br)cc2)c1NC(=O)Nc1ccc(F)cc1F,13%
8,COc1ccc(NC(=O)CN2CCN(S(=O)(=O)c3ccc(Cl)cc3)CC2)cc1Cl,-0.308%
9,CCOC(=O)N1CCN(C(=O)C2COc3ccccc3O2)CC1 (stereo not drawn),-2.28%
10,COc1cc(NC(=O)CSc2nnc3n2C(C)(C)Cc2ccccc2-3)cc(OC)c1,10%
11,Cc1ccc(C(=O)N2CCN(c3ncc(C(F)(F)F)cc3Cl)CC2)s1,-59.8%
12,O=C(Nc1cccc(S(=O)(=O)N2CCOCC2)c1)C1CCCC1,-4.03%
13,O=C(COc1ccc(S(=O)(=O)NC2CCCCC2)cc1)NC1CCCC1,-8.19%
14,CCn1cc(CN2CCN(CCC(C)C)C(CCO)C2)c2ccccc21 (stereo not drawn),-31.9%
15,Cc1ccccc1CSCCNC(=O)CCSc1ccccc1,2.74%
16,O=C(C1CC(=O)N(c2ccccc2)C1)N1CCN(c2ccccc2F)CC1 (stereo not drawn),-13.4%
17,Cn1c(SCC(=O)NCc2ccccc2)nc2c([nH]c3ccccc32)c1=O,8.94%
18,C=CCc1ccc(OCCCN2CCCC(C)C2)c(OC)c1.O=C(O)C(=O)O (stereo not drawn),-65.8%
19,Cc1cc(Nc2ccc(O)cc2)ccc1N,14.1%
20,Cc1c(NC(=O)COC(=O)CSc2ccc(C(N)=O)cc2[N+](=O)[O-])c(=O)n(-c2ccccc2)n1C,23.1%
21,O=C(C1CCC1)N1CCN(S(=O)(=O)c2ccc(F)cc2)CC1,11.4%
22,O=C(COC(=O)c1cccc(O)c1)NC(=O)Cc1ccccc1,3.25%

row,Structure (SMILES),"hERG current change (%, negative = inhibition) at 10uM"
1,O=C(N/N=C/c1ccc2c(c1)OCO2)c1ccc(Cl)cc1Cl,20.3%
2,CCC1CCCCN1C/C=C/c1ccccc1[N+](=O)[O-] (stereo not drawn),-60.2%
3,CCc1ccccc1NC(=O)c1cc(-c2cccc(O)c2)on1,12.7%
4,CCCc1ccc(-c2cc(C(=O)N3CCN(c4ccccn4)CC3)c3ccccc3n2)cc1,13.4%
5,CN(C)c1ccc(CNc2ncc(Br)cc2Br)cc1,-3.62%
6,COc1ccc(C(=O)NCC(=O)OCC(=O)Nc2cccc(S(=O)(=O)N3CCCC3)c2)cc1,-15.8%
7,NC12CC3CC(C1)CC(CO)(C3)O2,8.54%
8,NC(=O)C1CCN(C2=C(Cl)C(=O)c3ccccc3C2=O)CC1,13.6%
9,O=C(CCN1C(=O)C2C3C=CC(C3)C2C1=O)N1CCN(c2ccccc2F)CC1 (stereo not drawn),-4.87%
10,COc1ccc(C(C)=O)cc1CN1CC=C(c2ccccc2)CC1,-17%
11,CCc1ccc(-c2nc(CN3CCC(C(=O)N4CCN(c5ccccc5)CC4)CC3)c(C)o2)cc1,-71.3%
12,CCN(CC)CC(=O)n1c2c(c3ccccc31)CCCC2,-34.2%
13,O=C(Cc1ccc(Br)cc1)N1CCN(c2ccc(F)cc2)CC1,-49.9%
14,O=C(COc1ccccc1)N1CCN(c2ccccc2)CC1,-3.1%
15,CN(C)C1=NC[C@H](Cc2ccccc2)N1CCCC1CCCCC1,-70.8%
16,C[C@@H](C(=O)NCc1ccc(S(C)(=O)=O)cc1)[C@H]1C[C@]1(C)[C@H](NC(=O)OCc1ccccc1)c1ccccc1,-35.4%
17,COC(=O)c1cc(O)cc(OC)c1C(=O)c1c(O)cc(C)cc1O,4.87%
18,CC(NCc1ccc(S(N)(=O)=O)cc1)C(=O)Nc1cccc(Cl)c1 (stereo not drawn),-8.15%
19,CC(C)=CCN1CCN(CC#Cc2ccccc2)CC1CCO (stereo not drawn),-13%
20,COc1ccc(S(=O)(=O)N2CCCCCC2)cc1C(=O)NCCc1ccc(F)cc1,-31.4%
21,CC(C)/C=C/CN1CCN(CCCc2ccccc2)C(CCO)C1 (stereo not drawn),-73.4%
22,COc1ccc(C(O)C(C)NC(C)C(O)c2ccc(OC)cc2)cc1 (stereo not drawn),4.3%

row,Structure (SMILES),"hERG current change (%, negative = inhibition) at 10uM"
1,CC(=O)c1ccc(NC(=S)N(CCCN(C)C)Cc2ccccc2)cc1,-53.3%
2,CCCn1c2ccccc2c2nc3ccccc3nc21,13%
3,O=C(NCCN1CCOCC1)c1cc([N+](=O)[O-])ccc1Cl,6.5%
4,CCc1ccc(NC(=O)c2cnn(-c3ccccc3)c2C2CCNCC2)cc1.Cl,-60%
5,CCOc1ccccc1N1CC(C(=O)N2CCN(Cc3ccc(C#N)cc3)CC2)CC1=O (stereo not drawn),-67.3%
6,CCc1noc(C)c1C(=O)Nc1cccc(S(=O)(=O)N2CCCCCC2)c1,-56%
7,Cc1cccnc1NC1=NCC(C)S1 (stereo not drawn),3.1%
8,O=C(Nc1c2c(nc3ccccc13)CCCC2)c1ccccc1Cl,17.2%
9,N#CC(C#N)=Cc1cc2ccccc2nc1N1CCCCC1,2.22%
10,O=C(c1ccc(S(=O)(=O)N2CCOCC2)cc1)N(Cc1ccco1)Cc1cccs1,-44.5%
11,CC(=O)c1ccc(OCCCN2CCCCC2)cc1.O=C(O)C(=O)O,-22.2%
12,COc1cc(SC)ccc1C(=O)N1CCCCCC1,17.3%
13,CCOc1ccc(N(CC(=O)Nc2c(C)n(C)n(-c3ccccc3)c2=O)S(=O)(=O)c2ccccc2)cc1,-55.2%
14,Cc1ccc(-c2[nH]ncc2CN2CCN(C(=O)c3cccs3)CC2)cc1C,-62.5%
15,CCN1CCCC1CN(Cc1cc2cc(OC)ccc2[nH]c1=O)C(=O)NCc1ccccc1 (stereo not drawn),-46.4%
16,Cc1c(C(=O)Nc2ccccc2)cnn1-c1ccccc1,-3.03%
17,O=C(CCc1nc2ccccc2s1)N1CCN(S(=O)(=O)c2cccs2)CC1,-66.7%
18,Cc1nc(NC(=O)CSc2nnc(Cn3nnc4ccccc43)n2C)sc1C,0.783%
19,O=C(NCCC(c1ccccc1)c1ccccc1)c1cccs1,-14.2%
20,CC(Oc1ccccc1)C(=O)N1CCN(c2ccc(N3CCOCC3)nn2)CC1 (stereo not drawn),-3.79%
21,N[C@@H](Cc1ccc(O)c(I)c1)C(=O)O,17.6%
